# Measurements published in PubChem BioAssay AID2717 (Broad Institute, 2010).
# The whole screen tested about 300,000 compounds, of which about 3,200 (1.1%) were called active. Cut-off read from the data, not from the text of the source: active = inhibition above about 75%; inconclusive = no clear call, values can overlap the other calls; inactive = below that; tested in HMLE shEcad cells. Only a selection was taken, and actives are over-represented in it overall.
# Experiment: cancer stem cell viability inhibitors, primary screen, luminescence (AID 2717)
# Settings: cancer stem cell-like cells viability, at 7.5 µM, hits give high values
row,SMILES,inhibition
1,CC(=O)Nc1cccc(Nc2nc(-c3cccs3)nc3ccccc23)c1,33.9% (inactive)
2,COc1cccc(/C=N/Nc2cc(C)nc(-c3ccccc3O)n2)c1O,12.2% (inactive)
3,CCCCCCc1ccc(O)cc1O,-10.2% (inactive)
4,CC1Sc2ccc(C(=O)NCc3ccccc3Cl)cc2NC1=O (stereo unspecified),-22.7% (inactive)
5,COC(=O)c1sc(-c2ccc(C(C)(C)C)cc2)cc1NC(=O)/C=C/C(=O)O,119% (active)
6,COc1cccc(-c2ccc3c(c2)S(=O)(=O)c2cccc(C(=O)O)c2C3=O)c1OC,7.27% (inactive)
7,O=C(NCc1ccc2c(c1)OCO2)c1c(-c2ccsc2)sc2ccccc12,58.2% (inactive)
8,Cc1cccc(N2CCN(C(=O)COCc3cc(-c4ccc5c(c4)OCO5)on3)CC2)c1C,121% (active)
9,CC1(C)CC(=O)c2ccc(O)cc2O1,2.93% (inactive)
10,CC(NC(=O)COC(=O)c1ccc2ccccc2n1)c1ccccc1 (stereo unspecified),2.66% (inactive)
11,Cc1ccc(C2CC(=O)NC(SCC(=O)OCc3ccccc3)=C2C#N)o1 (stereo unspecified),61.5% (inactive)
12,COc1cc(OC)cc(-c2c(-c3ccc(F)cc3)c3cc(-c4ccc5cc[nH]c5c4)ccc3n2C)c1,14.4% (inactive)
13,O=S(=O)(c1ccccc1)c1nc(-c2ccccc2)oc1NCCCN1CCOCC1,-5.33% (inactive)
14,CSc1nnc(NC(=O)c2nc(S(=O)(=O)Cc3ccc(C)cc3)ncc2Cl)s1,104% (active)
15,COc1ccc(-c2c(-c3cc(OC)cc(OC)c3)n(C)c3ccc(-c4ccn[nH]4)cc23)cc1,109% (active)
16,COc1cc(/C=C/C(=O)OCC(=O)NC2CC2)cc(OC)c1OC,1.1% (inactive)
17,Cc1ccc(C2(C)NC(=O)N(CC(=O)N3CC(=O)Nc4ccccc43)C2=O)cc1 (stereo unspecified),-12.5% (inactive)
18,CCOC(=O)c1c(NC(=O)c2ccc(S(=O)(=O)N(C)CC3CCCO3)cc2)sc2c1CC(C)(C)NC2(C)C (stereo unspecified),62.9% (inactive)
19,Cc1cc(C)cc(NS(=O)(=O)c2ccc(Oc3ncc(C(F)(F)F)cc3Cl)cc2)c1,118% (active)

row,SMILES,inhibition
1,CC(C)c1ccccc1OCC(O)CN(CC(O)COc1cccc2ccccc12)C(C)C (stereo unspecified),102% (active)
2,O=C(O)CC1=C(Nc2ccccc2)C(=O)N(c2ccccc2)C1c1ccc(Cl)cc1 (stereo unspecified),9.27% (inactive)
3,Cc1ccc(N2C(=O)C3C4C=CC(CC4)C3C2=O)cc1Cl (stereo unspecified),51.3% (inactive)
4,CCOC(=O)c1c(-c2ccccc2)oc2cc(Br)c(O)c(C=O)c12,100% (active)
5,O=C(CC1NCCc2ccccc21)Nc1cccc(Cl)c1 (stereo unspecified),7.22% (inactive)
6,Cn1c(CC(=O)NNC(=O)c2ccccc2F)nc2ccccc21,-2.01% (inactive)
7,C/C(N)=C(/C#N)C(=O)COC(=O)c1cc(-c2ccc(C)cc2)nc2ccccc12,101% (active)
8,CC(C)(C)OC(=O)C[C@@H]1C/C=C\C[C@@H](CC(=O)N[C@@H](CO)Cc2ccccc2)C(=O)N2CCC[C@H]2COC1=O,-16.5% (inactive)
9,Cc1ccc(S(=O)(=O)N2CCCCC2)cc1NC(=O)CCNC(=O)c1ccccc1,-6.19% (inactive)
10,Cc1cc(N=Nc2ccc3ccccc3c2)ccc1O,112% (active)
11,O=C(NNS(=O)(=O)c1c(F)cc(F)c(Cl)c1F)C12CC3CC(CC(C3)C1)C2,-12.7% (inactive)
12,O=C(COC(=O)C1CCCO1)Nc1nc(-c2ccc(F)cc2)cs1 (stereo unspecified),-5.39% (inactive)
13,O=C(COC(=O)c1cccnc1Cl)Nc1ccc(S(=O)(=O)N2CCOCC2)cc1,1.63% (inactive)
14,COc1ccc(NS(=O)(=O)c2cc(NC(=O)c3ccc(S(=O)(=O)N(C)C)cc3)ccc2N2CCOCC2)cc1,-5.14% (inactive)
15,COc1ccc(C)cc1S(=O)(=O)N1CCN(S(=O)(=O)c2cc(C(=O)O)ccc2C)CC1,-3.35% (inactive)
16,COc1ccc(C(=O)OCc2cc(=O)n3ccsc3n2)cc1F,-8.98% (inactive)
17,CCSc1nnc(NC(=O)c2ccc(C)cc2)s1,15.4% (inactive)
18,COc1ccc(CNC(=O)COC(=O)c2sccc2C)cc1OC,0.384% (inactive)
19,OC(COc1cccc2ccccc12)CN1CCN(c2ccccn2)CC1 (stereo unspecified),-5.87% (inactive)

row,SMILES,inhibition
1,COC(=O)Cc1ccc(Oc2ncc(C(F)(F)F)cc2Cl)cc1,-10.7% (inactive)
2,Cc1c(C(=O)N2CCCc3ccccc32)oc2ccccc12,-3.96% (inactive)
3,CC1CN(C(=O)c2ccc([N+](=O)[O-])s2)CC(C)O1 (stereo unspecified),0.926% (inactive)
4,COc1ccccc1CNC(=O)COC(=O)c1cccs1,18.5% (inactive)
5,COc1ccc(NC(=O)COC(=O)c2ccc(NS(=O)(=O)/C=C/c3ccccc3)cc2)cc1,-2.32% (inactive)
6,O=C(/C(=C/c1cccc(Cl)c1)c1nc2ccccc2[nH]1)c1ccccc1,79.9% (active)
7,Cc1ccc(Br)c(NS(=O)(=O)c2cccc(C(=O)N3CCNC(=O)C3)c2)c1,-15.2% (inactive)
8,Cc1cccc(N(C)C(=O)c2cc3c(=O)[nH]c4ccc(C)cc4c3s2)c1,80.5% (active)
9,Cc1ccc(C(=O)NCC(=O)NC2CC2)cc1,-14.8% (inactive)
10,COc1ccc(-c2n[nH]c(C)c2-c2ccccc2OC)c(O)c1,2.11% (inactive)
11,CC1CCCCC1NCC(=O)Nc1ccccc1C(=O)Nc1ccccc1 (stereo unspecified),-14.1% (inactive)
12,O=C(NCCC1=CCCCC1)c1ccc(-n2cncn2)cc1,-10.8% (inactive)
13,Cc1c(Cl)cnc(NC(=O)COC(=O)C2CCCC2)c1Cl,-15.8% (inactive)
14,CC(C)(C)OC(=O)C[C@@H]1C/C=C\C[C@H](CC(=O)N[C@@H](CO)Cc2ccccc2)C(=O)N[C@H](Cc2ccccc2)COC1=O,-5.32% (inactive)
15,O=C(CSc1ccc(-c2ccc(Br)cc2)nn1)NCC1CCCO1 (stereo unspecified),1.96% (inactive)
16,COc1ccc2[nH]cc(/C=C(/C#N)S(=O)(=O)c3ccccc3)c2c1,12.3% (inactive)
17,C=CC[C@H](CC(=O)OC(C)(C)C)C(=O)OC[C@H]1CCCN1C(=O)[C@H](CC=C)CC(=O)N(CCO)Cc1ccccc1,4.1% (inactive)
18,O=C(CC1NCCNC1=O)Nc1ccc(Oc2ccccc2)cc1 (stereo unspecified),52.9% (inactive)
